Source: PubChem
Only some compounds are listed: those with a hit (about 2.4% of all), similar ones and a draw of the others.
D2 PAM-1 – Beta-Arrestin HTS for Positive Allosteric Modulators of the Human D2 Dopamine Receptor: Potentiators | DiscoveRx D2 beta-arrestin cells, luminescence, 90 min; 100% = 57 uM dopamine signal | D(2) dopamine receptor (Homo sapiens), P14416 | hit rate 0.23% among 360,000 | potentiation, % (test concentration not listed); in the data active = potentiation above about 50%; inconclusive = mostly about 30% to 49%
Target sequence (P14416 whole entry, looked up): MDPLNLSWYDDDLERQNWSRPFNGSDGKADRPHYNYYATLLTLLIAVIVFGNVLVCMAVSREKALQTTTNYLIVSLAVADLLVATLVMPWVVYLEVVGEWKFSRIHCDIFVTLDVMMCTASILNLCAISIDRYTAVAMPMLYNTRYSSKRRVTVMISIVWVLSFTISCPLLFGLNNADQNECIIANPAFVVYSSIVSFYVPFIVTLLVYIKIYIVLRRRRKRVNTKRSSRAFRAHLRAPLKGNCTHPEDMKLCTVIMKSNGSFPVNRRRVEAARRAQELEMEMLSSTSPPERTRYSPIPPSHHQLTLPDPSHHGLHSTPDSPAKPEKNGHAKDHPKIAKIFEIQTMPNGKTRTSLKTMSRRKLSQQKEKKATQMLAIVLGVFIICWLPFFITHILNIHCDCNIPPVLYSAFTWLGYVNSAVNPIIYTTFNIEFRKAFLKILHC
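D2 cells co-treated with compound plus 50 nM dopamine (EC20) for 90 min at 37 deg C to detect potentiation. Beta-arrestin recruitment was read as enzyme-fragment luminescence after 1 h at ambient temperature. Full response was set by 57 uM dopamine.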
D2 PAM-2 – HTS Assay for Positive Allosteric Modulators of the Human D2 Dopamine Receptor: Primary Screen for Potentiators | HEK293 T-REx D2, calcium flux, EC20 dopamine potentiation | potentiation, % at 10 µM | AID 485347, 2010 | hit rate 0.34% among 340,000;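 active = potentiation over 3 SD above the plate norm, cut at about 30% in these data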; note: 0% is about no effect
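Calcium flux readout, no-wash dye, 1 read/s. Inducible HEK293 Trex D2 line, overnight 30 C. Compound alone 180 s (agonist flags), then EC20 dopamine, another 180 s to score potentiation.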
D2 antag – HTS Assay for Allosteric Antagonists of the Human D2 Dopamine Receptor: Primary Screen for Antagonists; D(2) dopamine receptor (Homo sapiens), P14416; HEK293 TREx D2 cells, calcium flux, dopamine EC80; inhibition, % at 10 µM; hit rate 2% among 340,000; AID 485344, 2010; in the data active = inhibition above about 30%; inactive = below that, where a call was filed; note: 0% is about no effect
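Measurement of antagonist activity uses fluorescent calcium dye in inducible HEK293 T-REx D2 cells: 10 s baseline, compound addition with 180 s read, EC80 dopamine addition with a further 180 s read.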
D2 ag-1 – Beta-Arrestin HTS for Positive Allosteric Modulators of the Human D2 Dopamine Receptor: Agonists. D(2) dopamine receptor (Homo sapiens), P14416. DiscoveRx PathHunter D2 beta-arrestin, luminescence, 90 min; 100% = 57 uM dopamine signal. activation, % (test concentration not listed). hit rate 0.084% among 360,000. AID 624465, 2012; in the data active = activation above about 40%; inconclusive = between about 15% and that limit
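Agonist mode: compounds alone added to overnight-plated D2 PathHunter cells for 90 min at 37 C, with 57 uM final dopamine (EC100) defining full response. Beta-arrestin recruitment detected by chemiluminescent reagent, read after 1 h at ambient temperature.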
D2 ag-2 – HTS Assay for Allosteric Agonists of the Human D2 Dopamine Receptor: Primary Screen for Agonists; HEK293 T-REx D2 cells, calcium flux agonist mode; hit rate 0.53% among 340,000; D(2) dopamine receptor (Homo sapiens), P14416; AID 485358, 2010; activation, % at 2 µM;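 active = activation over 3 SD above normal in the single-dose calcium agonist read, cut at about 30% in these data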; note: 0% is about no effect
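Agonism scored from kinetic calcium signal (1 read/sec, 180 s) following compound pin transfer, after a 10 s baseline. Cells: HEK293 Trex line expressing inducible D2 receptor coupled to calcium, dye-loaded after overnight culture at 30 C.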
Numbers without * were called inactive; ? = inconclusive; nt = not tested or not shown; ! = not active in a repeat.

SMILES	D2 PAM-1	D2 PAM-2	D2 antag	D2 ag-1	D2 ag-2
Cc1cccc([N+](=O)[O-])c1NC(=O)COC(=O)c1nc2nccc(C)n2n1	0	5	52*	0	-1
Oc1sc(C=Nc2ccccc2)c2ccccc12	24	-2	-11	6	36*
O=C(O)c1ccccc1-c1ccc(/C=C/c2cc(C(F)(F)F)[nH]c(=O)n2)o1	0	2	16	-3	45*
CCn1cc(CN2CCC(C(=O)Nc3cccc(-c4cccc(F)c4)c3)CC2)cn1	-36	-29	-5	-3	2
CCOC(=O)CCNC(=O)Nc1ccc2nc(C)n(Cc3cccc(Cl)c3)c(=O)c2c1	7	35*	-15	0	-2
CCCCn1c(-c2nonc2N)nc2ccccc21	-21	0	1	-1	1
S=C(Nc1ccc(Cl)c(Cl)c1)NC1CCN(Cc2ccccc2)CC1	-18	-28	45*	-1	2
Cc1ccc(C)c(C(=O)C(C)Sc2nc3nn(-c4ccccc4)c(=O)c-3c3n2CCCCC3)c1 (stereo unspecified)	0	14	-3	-2	0
Cc1ccccc1N(C(=O)c1ccccn1)C(C(=O)NCc1ccccc1)c1cccnc1 (stereo unspecified)	-3	36*	nt	0	nt
O=C(Cc1ccccc1)N[C@@H](Cc1ccc(O)cc1)C(=O)O	nt	3	36*	nt	0
Cc1ccccc1-n1c(SCC(=O)Nc2ccc(Cl)cc2F)nnc1-c1cc2occc2n1C	nt	2	nt	nt	-1
Cc1cccc(C(=O)Nc2cccc(C(=O)N/N=C/c3ccc4c(c3)OCO4)c2)c1	-5	0	37*	2	-1
COc1cc(OC)cc(C(=O)NC(C(=O)Nc2ccc(N3CCOCC3)cc2)C(C)C)c1 (stereo unspecified)	-21	-5	2	1	0
O=C(NCCCN1CCCC1)c1[nH]c(C(F)(F)F)nc1-c1ccccc1	0	nt	nt	3	nt
CC1(C)S[C@@H]2[C@H](NC(=O)Cc3ccccc3)C(=O)N2[C@H]1C(=O)O	-12	6	33*!	-3	1
CC(C)C(=O)NNC(=O)CN1CCN(c2nc(-c3ccccc3)cs2)CC1	-2	3	-1	-3	2
CCCCCOc1ccc(C(O)C(CN2CCOCC2)c2ccccc2)cc1 (stereo unspecified)	2	8	-2	1	-1
CCCCn1c(=O)c(Cc2ccccc2)c(O)c2ccccc21	5	31*	-15	-4	0
Cc1ccccc1NC(=S)NC1CCN(Cc2ccccc2)CC1	-39	-27	78*	-1	0
CCOC(=O)c1sc(NC(=O)c2ccncc2)c(C#N)c1C	?	31*	-1	0	8
CCOc1ccc(CCNC(=O)CSc2ncn[nH]2)cc1OCC	-7	6	-18	-1	0
C(#Cc1ccccc1)CN1CCCCC1	-21	-5	-21	-3	0
Cc1onc(-c2ccccc2Cl)c1C(=O)Nc1sc2c(c1C#N)CCC2	3	10	-11	0	0
Cc1ccc(NC(=O)CN(C)C(=O)c2ccc(COc3ccccc3)cc2)cc1	0	-1	-2	-5	-1
COc1cc2cc(CCOC(=O)c3ccc(C#N)cc3)oc(=O)c2cc1OC	-5	12	7	0	0
SMILES	D2 PAM-1	D2 PAM-2	D2 antag	D2 ag-1	D2 ag-2
CCc1cccc(CC)c1NC(=O)C(CC)Sc1nc2ccncc2[nH]1 (stereo unspecified)	-8	-2	-11	-2	-1
CCc1ccc(NC(=S)NC2CC3CCCC(C2)N3Cc2cccs2)cc1 (stereo unspecified)	-29	-25	64*	0	1
O=C(NCCNC(=O)c1ccc(-c2ccc(Cl)c(Cl)c2)o1)c1cnccn1	6	102*	-18	8	-1
Cc1oncc1C(=O)Nc1ccc(C(F)(F)F)cc1	-2	4	36*	13	-2
COC(=O)c1ccc(NC(=S)Nc2ccc(O)cc2)cc1	-3	9	-5	7	1
C(=C\c1ccccc1)/CN1CCN(C(c2ccccc2)c2ccccc2)CC1	nt	nt	53*	nt	nt
COc1ccc(NC(=O)CC2C(=O)N(c3ccc(F)cc3)C(=O)N2Cc2cccnc2)cc1 (stereo unspecified)	nt	0	nt	nt	0
Cc1coc2c1c(C)cc1oc(=O)c(CC(=O)NCCCCCC(=O)O)c(C)c12	7	46*	2	1	0
COC(=O)c1cc(CNC(=O)c2ccc(S(=O)(=O)N(C)c3ccccc3)cc2)ccc1OC	-11	-25	74*	-1	0
O=C(NCc1ccc(F)cc1)C1CCN(S(=O)(=O)c2cccc3nonc23)CC1	-2	32*	-7	-2	0
CC(NC(=O)Cn1nc(C(=O)O)c2ccccc2c1=O)C12CC3CC(CC(C3)C1)C2 (stereo unspecified)	-2	-7	-12	-1	0
COc1ccc(N2CCN(CCCNC(=O)Cn3c(=O)c4cccn4c4cccnc43)CC2)cc1	-10	-23	-17	1	8
Cc1ccc(NC(=O)C2CCCN(c3ncnc4c3nc3n4CCCCC3)C2)cc1Cl (stereo unspecified)	-15	-9	33*	-2	0
CCOCCCNC(=O)c1cc2c(=O)[nH]c3ccccc3c2s1	8	-13	58*	?	39*
O=C(c1cccs1)N(Cc1ccco1)Cc1cc2ccccc2[nH]c1=O	-4	-22	60*	-2	1
COc1cc(NC(=O)c2noc(C)c2[N+](=O)[O-])c(OC)cc1Cl	3	-4	-17	45*	-1
CN=c1c([N+](=O)[O-])nn(-c2ccc3c(c2)OCCO3)n1O	25	3	2	42*	-1
COc1ccc(C(C(=O)NCC2CCCO2)N(C(=O)CNC(=O)c2ccco2)c2cc(C)cc(C)c2)cc1OC (stereo unspecified)	-6	34*	-21	0	0
CCOC(=O)Cc1csc(SCC(=O)NC2CCC(C)CC2)n1 (stereo unspecified)	11	6	7	-1	-1
O=[N+]([O-])c1cc(-c2nc(-c3ccccc3)no2)ccc1N1CCCC1	nt	0	nt	nt	-1
COc1ccc(-c2cc(C(F)(F)F)nc(N3CCCCCC3)n2)cc1	-9	-3	24	-5	1
